Experimental data: the supplement of paper PMC10849652
Targets with a hit are over-represented here; the source holds about 8,800 in all. About 0.5% of all pairs of compound and target were hits.

Legend:
Experiment in all cases: log2 fold change, soluble protein after heating vs DMSO (PISA); higher = thermal stabilisation; K562 lysate, 10 uM; active = over 0.2 and 3.5 SD of the protein, either way, in both replicates (recomputed)
erlotinib = compound: C#Cc1cccc(Nc2ncnc3cc(OCCOC)c(OCCOC)cc23)c1 [erlotinib]
How it was run: (§1)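 Quantification was by TMTpro 16plex LC-MS/MS with equalised channel sums, applied to the supernatant after 21,000xg for 90 min. Samples were crude K562 extract at 1 mg/mL protein in PBS pH 7.4 with 1 mM MgCl2, treated with 10 μM compound for 30 min, heated for 3 min across 48°C-58°C, pooled and brought to 0.5% NP-40 at 4°C. Values are log-two fold changes in thermal stability relative to solvent controls, from duplicates.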

[1] = compound: C/C(=N\NC(=O)C1=CC(=CC=C1)S(=O)(=O)N2CCOCC2)/C3=C(C=CC(=C3)Cl)O
How it was run: as §1

[2] = compound: C1=CC(=CC=C1C2=NC3=C(N2)C=C(C=C3)C(=O)N)OC4=CC=C(C=C4)Cl
How it was run: as §1

[3] = compound: C1=CC2=C(C=CC(=C2)/C=C\3/C(=O)NC(=NCC4=CC=CS4)S3)N=C1
How it was run: as §1

[4] = compound: C1=CC=C(C=C1)C2=NC(=C(N2)C3=CC=NC=C3)C4=CC(=C(C=C4)Cl)O
How it was run: as §1

[5] = compound: C1=CC=C2C(=C1)C3=NNC4=CC=CC(=C43)C2=O
How it was run: as §1

[6] = compound: C1CCN(C1)C(=O)NC2=CC=CC(=C2)NC3=NC=C(C(=N3)NCCC4=CN=CN4)Br
How it was run: as §1

[7] = compound: C1CN(CCC1(CC2=CC=C(C=C2)Cl)N)C3=NC=NC4=C3C=CN4
How it was run: as §1

IRAK-1-4 Inhibitor I = compound: C1COCCN1CCN2C3=CC=CC=C3N=C2NC(=O)C4=CC(=CC=C4)[N+](=O)[O-] [IRAK-1-4 Inhibitor I]
How it was run: as §1

ralimetinib = compound: CC(C)(C)Cn1c(N)nc2ccc(-c3[nH]c(C(C)(C)C)nc3-c3ccc(F)cc3)nc21 [ralimetinib]
How it was run: as §1

[8] = compound: CC(C)(O)CC(=O)NCCn1ccc2ncnc(Nc3ccc(Oc4cccc(C(F)(F)F)c4)c(Cl)c3)c21
How it was run: as §1

[9] = compound: CC(C)C1=C2N=C(C=C(N2N=C1)NCC3=CC=CC=C3)NCCCCCCN
How it was run: as §1

[10] = compound: CC1=C(C(CC(=O)N1)C2=CC=C(C=C2)C(F)(F)F)C(=O)NC3=C(C=C4C(=C3)C=NN4)F
How it was run: as §1

[11] = compound: CC1=C(C2=C(C=C1)C(=O)C3=CC=CC=C3N2CCCN)C
How it was run: as §1

[12] = compound: CC1=C(C=C(C=C1)NC(=O)C2=CC(=CC=C2)C(C)(C)C#N)NC3=CC4=C(C=C3)N=CN(C4=O)C
How it was run: as §1

[13] = compound: CC1=C(C=C(C=C1)NC(=O)C2=CC(=CC=C2)N(C)C)NC(=O)C3=CC=C(C=C3)O
How it was run: as §1

[14] = compound: C1=CC2=NC=CN=C2C=C1/C=C/3\C(=O)NC(=O)S3
How it was run: as §1

ibrutinib = compound: C=CC(=O)N1CCC[C@@H](n2nc(-c3ccc(Oc4ccccc4)cc3)c3c(N)ncnc32)C1 [ibrutinib]
How it was run: as §1

[15] = compound: CC(=O)c1cnc2ccc(-c3cc(Cl)c(O)c(Cl)c3)nc2c1N[C@H]1CC[C@H](CN(C)C)CC1
How it was run: as §1

[16] = compound: CC1=CC=C(C=C1)SC2=C3C=C(SC3=CN=C2)C(=O)N
How it was run: as §1

Measured: log2 fold change

RNF2 (UniProt Q99496)
inactive: erlotinib 0.061 | [1] -0.088 | [2] -0.031 | [3] 0.036 | [4] 0.002 | [5] -0.01 | [6] 0.048 | [7] -0.037 | IRAK-1-4 Inhibitor I -0.039 | ralimetinib -0.053 | [8] -0.01 | [9] 0.017 | [10] 0.009 | [11] -0.081 | [12] -0.048 | [13] 0.024

SAP30 (UniProt O75446)
inactive: [1] 0.06 | [3] 0.025 | [14] -0.037 | [5] 0.013 | [6] 0.011 | [7] 0.067 | ibrutinib 0.058 | [15] 0.033 | [10] 0.101 | [11] -0.007 | [12] 0.016 | [16] 0.006

RNPC3 (UniProt Q96LT9)
inactive: erlotinib 0.004 | [2] -0.059 | [4] 0.011 | IRAK-1-4 Inhibitor I 0.076 | [15] 0.017 | ralimetinib 0.02 | [8] -0.029 | [9] -0.122 | [10] -0.027 | [11] -0.015 | [12] -0.028 | [13] 0.054 | [16] -0.003

SEMA4G isoform 2 (UniProt Q9NTN9)
inactive: erlotinib 0.005 | [1] -0.137 | [2] -0.063 | [3] 0.032 | [5] -0.011 | [6] 0.034 | [7] -0.112 | [9] -0.013 | [11] -0.021 | [12] -0.137

RBM45 (UniProt Q8IUH3)
inactive: [15] -0.077 | [10] -0.127 | [12] 0.038
active: [16] 0.487

SELENOK (UniProt Q9Y6D0)
inactive: [1] -0.075 | [3] 0.02 | [14] 0.089 | [5] 0.044 | ibrutinib 0.05 | [15] -0.134 | [10] 0.092 | [11] -0.164 | [16] 0.022

RXRA (UniProt P19793)
inactive: erlotinib 0.102 | [2] 0.008 | [4] -0.025 | IRAK-1-4 Inhibitor I 0.113 | [15] -0.028 | ralimetinib -0.033 | [8] 0.087 | [9] 0.066 | [10] 0.059 | [11] 0.063 | [12] -0.02 | [13] -0.036 | [16] 0

RPS6KA3 (UniProt P51812)
UniProt P51812, sequence (P51812 whole entry, looked up): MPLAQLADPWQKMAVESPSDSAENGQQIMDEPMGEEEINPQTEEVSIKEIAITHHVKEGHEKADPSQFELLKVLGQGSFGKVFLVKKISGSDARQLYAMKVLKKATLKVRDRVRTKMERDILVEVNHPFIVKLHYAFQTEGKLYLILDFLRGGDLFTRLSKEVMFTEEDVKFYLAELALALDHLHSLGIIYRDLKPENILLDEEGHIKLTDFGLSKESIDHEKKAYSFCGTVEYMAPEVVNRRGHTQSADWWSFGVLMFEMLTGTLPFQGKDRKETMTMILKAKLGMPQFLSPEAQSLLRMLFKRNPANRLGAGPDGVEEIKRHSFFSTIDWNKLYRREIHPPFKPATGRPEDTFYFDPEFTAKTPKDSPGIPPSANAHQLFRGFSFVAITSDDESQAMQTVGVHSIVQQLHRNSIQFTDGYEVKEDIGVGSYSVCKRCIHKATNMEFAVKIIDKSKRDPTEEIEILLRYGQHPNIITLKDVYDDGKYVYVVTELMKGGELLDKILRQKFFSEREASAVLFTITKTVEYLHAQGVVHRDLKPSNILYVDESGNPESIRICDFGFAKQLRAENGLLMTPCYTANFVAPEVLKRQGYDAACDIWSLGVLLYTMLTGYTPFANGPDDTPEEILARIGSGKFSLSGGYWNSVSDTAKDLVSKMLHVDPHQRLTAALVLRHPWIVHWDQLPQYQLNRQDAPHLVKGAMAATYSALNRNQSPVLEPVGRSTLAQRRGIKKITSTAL
active: [15] 0.56
inactive: erlotinib -0.04 | [1] -0.003 | [2] 0.182 | [14] 0.004 | [4] 0.026 | [5] 0.328 | [6] 0.082 | [7] -0.043 | IRAK-1-4 Inhibitor I -0.019 | ibrutinib -0.04 | ralimetinib -0.004 | [8] -0.032 | [9] -0.11 | [10] -0.043 | [11] -0.02 | [12] -0.061 | [13] 0.006 | [16] -0.039

RAD54L (UniProt Q92698)
inactive: erlotinib -0.026 | [2] -0.005 | [14] -0.072 | [4] -0.071 | IRAK-1-4 Inhibitor I 0.02 | ibrutinib -0.081 | [15] 0.035 | ralimetinib -0.062 | [8] -0.224 | [9] 0.085 | [10] 0 | [11] 0.039 | [13] 0.054 | [16] 0.059

SATB2 (UniProt Q9UPW6)
inactive: erlotinib -0.019 | [1] -0.044 | [2] 0.022 | [3] -0.01 | [4] -0.006 | [5] 0.031 | [6] -0.033 | [7] 0.009 | IRAK-1-4 Inhibitor I 0.027 | [15] -0.005 | ralimetinib 0.037 | [8] -0.004 | [9] -0.029 | [10] -0.007 | [11] -0.023 | [12] -0.027 | [13] 0.002 | [16] 0.047

S100A6 (UniProt P06703)
active: [11] 0.793
inactive: erlotinib 0.045 | [1] 0.346 | [2] -0.025 | [3] 0 | [4] -0.196 | [5] 0.02 | [6] 0.352 | [7] 0.151 | IRAK-1-4 Inhibitor I -0.209 | [15] -0.082 | ralimetinib 0.117 | [8] 0.152 | [9] -0.01 | [12] 0.04 | [13] 0.199 | [16] 0.032

SEC16A isoform 2 (UniProt O15027)
UniProt O15027, sequence (O15027 whole entry, looked up): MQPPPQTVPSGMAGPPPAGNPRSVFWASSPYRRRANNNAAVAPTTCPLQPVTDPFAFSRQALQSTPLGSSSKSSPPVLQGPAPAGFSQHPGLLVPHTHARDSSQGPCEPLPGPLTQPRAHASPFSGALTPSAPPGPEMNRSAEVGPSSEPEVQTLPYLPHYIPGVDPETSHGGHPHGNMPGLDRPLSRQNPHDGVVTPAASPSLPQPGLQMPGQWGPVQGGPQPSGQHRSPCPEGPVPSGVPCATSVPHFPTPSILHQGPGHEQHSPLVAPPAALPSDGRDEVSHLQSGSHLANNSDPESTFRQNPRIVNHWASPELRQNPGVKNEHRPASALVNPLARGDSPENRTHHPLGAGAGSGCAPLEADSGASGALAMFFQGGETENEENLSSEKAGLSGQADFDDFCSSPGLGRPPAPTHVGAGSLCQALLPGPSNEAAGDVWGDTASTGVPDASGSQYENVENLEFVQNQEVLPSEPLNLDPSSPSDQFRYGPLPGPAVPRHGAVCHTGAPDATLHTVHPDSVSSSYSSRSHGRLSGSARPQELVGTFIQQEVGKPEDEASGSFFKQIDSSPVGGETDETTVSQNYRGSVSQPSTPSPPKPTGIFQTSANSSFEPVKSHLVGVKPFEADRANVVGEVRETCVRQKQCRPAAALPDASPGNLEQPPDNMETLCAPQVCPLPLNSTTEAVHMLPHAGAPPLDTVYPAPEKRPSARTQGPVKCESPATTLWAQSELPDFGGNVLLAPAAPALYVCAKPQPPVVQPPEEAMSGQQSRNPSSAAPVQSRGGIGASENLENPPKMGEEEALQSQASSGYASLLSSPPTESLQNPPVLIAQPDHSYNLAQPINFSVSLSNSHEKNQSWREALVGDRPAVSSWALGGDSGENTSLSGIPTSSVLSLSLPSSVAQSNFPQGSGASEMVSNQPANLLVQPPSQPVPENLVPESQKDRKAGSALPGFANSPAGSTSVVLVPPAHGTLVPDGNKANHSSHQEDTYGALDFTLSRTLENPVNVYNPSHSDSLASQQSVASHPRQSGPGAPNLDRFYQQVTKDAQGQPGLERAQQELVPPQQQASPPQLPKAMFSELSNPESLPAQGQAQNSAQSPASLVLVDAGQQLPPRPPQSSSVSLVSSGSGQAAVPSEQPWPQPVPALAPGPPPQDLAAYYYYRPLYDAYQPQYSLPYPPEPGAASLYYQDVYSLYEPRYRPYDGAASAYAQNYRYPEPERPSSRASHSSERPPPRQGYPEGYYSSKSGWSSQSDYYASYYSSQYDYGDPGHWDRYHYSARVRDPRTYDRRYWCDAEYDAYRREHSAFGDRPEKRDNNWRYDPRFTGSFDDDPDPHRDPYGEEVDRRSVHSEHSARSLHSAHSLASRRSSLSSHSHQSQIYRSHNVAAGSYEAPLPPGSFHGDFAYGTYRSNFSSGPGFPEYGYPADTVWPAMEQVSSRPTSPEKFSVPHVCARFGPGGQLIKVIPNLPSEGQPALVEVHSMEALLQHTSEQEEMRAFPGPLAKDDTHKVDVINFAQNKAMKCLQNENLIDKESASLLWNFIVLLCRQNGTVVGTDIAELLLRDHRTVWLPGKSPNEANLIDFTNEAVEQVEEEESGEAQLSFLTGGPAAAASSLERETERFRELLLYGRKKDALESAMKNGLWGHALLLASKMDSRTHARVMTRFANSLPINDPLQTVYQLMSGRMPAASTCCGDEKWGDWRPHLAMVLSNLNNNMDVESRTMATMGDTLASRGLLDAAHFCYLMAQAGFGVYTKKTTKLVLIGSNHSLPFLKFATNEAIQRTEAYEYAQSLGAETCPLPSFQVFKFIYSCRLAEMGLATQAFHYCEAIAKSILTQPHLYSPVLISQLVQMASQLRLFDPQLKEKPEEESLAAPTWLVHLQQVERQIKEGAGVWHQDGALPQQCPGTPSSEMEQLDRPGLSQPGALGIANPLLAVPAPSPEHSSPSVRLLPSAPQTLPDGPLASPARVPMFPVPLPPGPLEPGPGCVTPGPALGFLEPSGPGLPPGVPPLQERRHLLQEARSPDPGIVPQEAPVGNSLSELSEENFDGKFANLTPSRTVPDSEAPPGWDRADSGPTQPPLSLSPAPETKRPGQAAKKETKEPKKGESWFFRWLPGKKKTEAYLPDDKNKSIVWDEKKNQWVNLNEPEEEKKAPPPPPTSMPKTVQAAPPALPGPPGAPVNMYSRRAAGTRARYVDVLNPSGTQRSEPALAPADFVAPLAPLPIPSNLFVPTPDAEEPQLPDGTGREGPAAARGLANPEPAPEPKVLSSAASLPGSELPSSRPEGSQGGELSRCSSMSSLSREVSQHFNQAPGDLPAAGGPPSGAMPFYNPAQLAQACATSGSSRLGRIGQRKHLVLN
inactive: [4] -0.07 | IRAK-1-4 Inhibitor I -0.053 | ralimetinib -0.103 | [8] -0.062 | [13] 0.167

RBM4 isoform 3 (UniProt Q9BWF3)
inactive: [12] -0.092

RMI2 (UniProt Q96E14)
inactive: erlotinib 0.051 | [1] -0.246 | [2] -0.121 | [3] 0.206 | [4] 0.002 | [5] -0.121 | [6] -0.044 | [7] 0.117 | IRAK-1-4 Inhibitor I 0.054 | ralimetinib -0.061 | [8] 0.007 | [9] -0.032 | [11] 0.021 | [12] 0.011 | [13] 0.039

RAD17 (UniProt O75943)
UniProt O75943, sequence (O75943 whole entry, looked up): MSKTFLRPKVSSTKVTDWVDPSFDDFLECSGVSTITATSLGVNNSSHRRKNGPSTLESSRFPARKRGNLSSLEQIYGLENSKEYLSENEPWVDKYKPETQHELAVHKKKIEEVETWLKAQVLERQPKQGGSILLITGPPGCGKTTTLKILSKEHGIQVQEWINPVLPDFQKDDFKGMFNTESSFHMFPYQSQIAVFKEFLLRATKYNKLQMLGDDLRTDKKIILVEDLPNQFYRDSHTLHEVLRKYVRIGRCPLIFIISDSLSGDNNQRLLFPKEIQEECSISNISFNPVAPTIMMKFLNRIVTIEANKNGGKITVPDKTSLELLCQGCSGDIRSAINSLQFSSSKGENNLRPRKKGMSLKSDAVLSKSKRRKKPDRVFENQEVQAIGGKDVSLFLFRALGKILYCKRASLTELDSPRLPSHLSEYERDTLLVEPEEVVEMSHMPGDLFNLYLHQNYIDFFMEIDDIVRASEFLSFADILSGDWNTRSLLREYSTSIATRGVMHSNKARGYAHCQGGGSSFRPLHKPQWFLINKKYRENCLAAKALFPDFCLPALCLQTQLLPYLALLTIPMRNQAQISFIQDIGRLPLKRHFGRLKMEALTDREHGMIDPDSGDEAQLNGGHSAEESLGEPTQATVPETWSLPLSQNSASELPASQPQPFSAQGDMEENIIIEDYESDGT
active: [5] -0.458
inactive: [1] 0.005 | [3] -0.1 | [14] 0.014 | [4] -0.047 | [6] 0.031 | [7] 0.019 | IRAK-1-4 Inhibitor I 0.021 | ibrutinib 0.023 | ralimetinib 0.054 | [8] 0.041 | [10] 0.026 | [11] -0.029 | [12] -0.041 | [13] 0.049

RHOU (UniProt Q7L0Q8)
UniProt Q7L0Q8, sequence (Q7L0Q8 whole entry, looked up): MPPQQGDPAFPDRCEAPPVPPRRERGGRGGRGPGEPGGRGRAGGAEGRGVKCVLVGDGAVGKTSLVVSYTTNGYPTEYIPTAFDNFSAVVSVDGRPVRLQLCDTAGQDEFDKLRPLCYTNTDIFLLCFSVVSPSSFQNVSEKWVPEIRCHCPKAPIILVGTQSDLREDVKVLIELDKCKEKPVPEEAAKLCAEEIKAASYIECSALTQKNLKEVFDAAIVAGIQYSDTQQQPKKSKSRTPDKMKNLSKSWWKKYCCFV
inactive: erlotinib -0.052 | [1] 0.07 | [2] -0.096 | [3] -0.054 | [4] 0.002 | [5] 0.061 | [6] -0.006 | [7] 0.03 | IRAK-1-4 Inhibitor I -0.089 | [15] -0.007 | ralimetinib 0.057 | [8] 0.009 | [9] 0.066 | [10] 0.012 | [11] 0.015 | [12] -0.003 | [13] 0.019 | [16] 0.045

RNF17 (UniProt Q9BXT8)
inactive: erlotinib -0.055 | [2] 0.008 | [14] 0.553 | [4] 0.013 | [6] -0.025 | [7] 0.033 | IRAK-1-4 Inhibitor I 0.055 | ibrutinib -0.098 | [15] 0.035 | ralimetinib -0.044 | [8] -0.254 | [9] -0.023 | [11] 0.077 | [12] -0.196 | [13] -0.044 | [16] -0.068

SEC16A isoform 3 (UniProt O15027)
inactive: [4] 0.41 | IRAK-1-4 Inhibitor I 0.123 | ralimetinib -0.283 | [8] -0.122 | [11] -0.006 | [13] -0.023

RPS6KA5 (UniProt O75582)
UniProt O75582, sequence (O75582 whole entry, looked up): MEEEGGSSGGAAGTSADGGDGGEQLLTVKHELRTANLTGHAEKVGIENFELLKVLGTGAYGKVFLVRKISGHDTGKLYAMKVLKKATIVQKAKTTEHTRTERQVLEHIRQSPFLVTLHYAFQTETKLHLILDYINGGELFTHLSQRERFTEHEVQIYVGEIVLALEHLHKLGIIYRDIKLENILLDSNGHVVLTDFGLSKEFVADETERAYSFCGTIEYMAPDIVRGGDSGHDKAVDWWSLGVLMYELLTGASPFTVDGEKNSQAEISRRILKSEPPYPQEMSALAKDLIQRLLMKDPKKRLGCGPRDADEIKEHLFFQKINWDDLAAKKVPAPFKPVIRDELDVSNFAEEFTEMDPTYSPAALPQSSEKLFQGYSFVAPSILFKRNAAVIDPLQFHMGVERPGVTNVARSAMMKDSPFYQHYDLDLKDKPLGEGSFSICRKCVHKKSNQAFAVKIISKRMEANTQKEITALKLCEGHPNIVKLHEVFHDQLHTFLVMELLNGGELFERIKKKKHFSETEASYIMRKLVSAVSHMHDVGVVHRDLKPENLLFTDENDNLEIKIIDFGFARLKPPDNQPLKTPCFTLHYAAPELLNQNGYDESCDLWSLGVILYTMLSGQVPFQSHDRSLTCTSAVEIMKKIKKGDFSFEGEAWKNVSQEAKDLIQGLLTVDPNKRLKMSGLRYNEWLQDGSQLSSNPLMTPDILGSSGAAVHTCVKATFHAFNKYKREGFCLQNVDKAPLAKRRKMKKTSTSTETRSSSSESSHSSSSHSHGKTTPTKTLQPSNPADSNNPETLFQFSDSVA
active: [12] -0.441
inactive: erlotinib -0.036 | [1] -0.161 | [2] 0.2 | [3] 0.014 | [4] 0.023 | [5] 0.152 | [6] -0.02 | [7] -0.11 | IRAK-1-4 Inhibitor I 0.014 | [15] 0.173 | ralimetinib -0.02 | [8] -0.055 | [9] -0.027 | [10] 0.011 | [11] -0.04 | [13] 0.004 | [16] 0.005

RNF170 (UniProt Q96K19)
UniProt Q96K19, sequence (Q96K19 whole entry, looked up): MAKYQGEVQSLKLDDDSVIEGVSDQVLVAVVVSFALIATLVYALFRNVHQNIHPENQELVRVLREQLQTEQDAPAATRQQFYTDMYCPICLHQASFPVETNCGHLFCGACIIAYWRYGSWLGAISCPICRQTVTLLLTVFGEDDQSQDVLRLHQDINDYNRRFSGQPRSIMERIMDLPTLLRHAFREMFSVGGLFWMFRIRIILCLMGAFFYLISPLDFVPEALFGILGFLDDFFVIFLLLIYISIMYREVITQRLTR
inactive: erlotinib 0.062 | [1] -0.018 | [2] -0.125 | [3] 0.136 | [14] 0.032 | [5] -0.577 | ibrutinib -0.006 | [15] 0.107 | [9] 0.084 | [10] 0.302 | [11] -0.035 | [16] -0.036

QSER1, A0A3B3IRW6
inactive: erlotinib -0.056 | [1] 0.025 | [2] 0.054 | [3] -0.057 | [4] -0.006 | [5] 0.059 | [6] 0.002 | [7] -0.046 | IRAK-1-4 Inhibitor I -0.014 | [15] -0.047 | ralimetinib -0.014 | [8] -0.021 | [9] -0.009 | [10] -0.001 | [11] 0.037 | [12] 0.009 | [13] 0.087 | [16] -0.087

RNASEH2B, A0A1B0GUE7
inactive: [15] -0.017 | [10] -0.12 | [16] 0.09

RBBP7 (UniProt C9J7L0)
inactive: [10] -0.187

SCNM1 (UniProt Q9BWG6)
inactive: erlotinib 0.045 | [2] 0.044 | [4] -0.005 | [6] -0.054 | [7] -0.158 | IRAK-1-4 Inhibitor I -0.021 | [15] -0.026 | ralimetinib 0.013 | [8] 0.012 | [9] 0.062 | [10] 0.065 | [11] -0.189 | [12] 0.06 | [13] -0.069 | [16] -0.221

RHBDD1 (UniProt Q8TEB9)
inactive: [1] -0.476 | [3] 0.19 | [14] 0.337 | [5] -0.056 | [6] -0.093 | [7] 0.159 | ibrutinib -0.059 | [16] 0.038
active: [15] -0.518

SERAC1 (UniProt Q96JX3)
inactive: erlotinib 0.004 | [2] -0.235 | [14] -0.014 | [6] 0.123 | [7] 0.056 | ibrutinib 0.066 | [9] -0.115 | [10] 0.051 | [11] -0.193

RYR1 (UniProt P21817)
inactive: erlotinib -0.077 | [2] -0.174 | [14] 0.012 | [4] -0.025 | [6] -0.029 | [7] -0.057 | IRAK-1-4 Inhibitor I -0.003 | ibrutinib 0.091 | [15] 0.008 | ralimetinib -0.028 | [8] -0.012 | [9] -0.088 | [11] -0.014 | [12] 0.195 | [13] -0.032 | [16] 0.013

RFNG (UniProt Q9Y644)
inactive: [10] 0.023
